Experimental findings from PubChem BioAssay (EPA / NIEHS) are described below.

The nature of assay [1]: BSK_BT_PBMCCytotoxicity: PBMC Cytotoxicity Assessment in the BioMAP Diversity Plus: BT Assay (AID 2284225).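 Note: PBMC viability measured by Alamar Blue dye reduction fluorescence.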 To be noted: primary human B cells with PBMC. The method in brief: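 PBMC (75,000/well) pretreated with compound 1 h, then activated with SEB and TSST-1 (20 ng/mL each final), incubated 90 h; Alamar Blue added 6 h, fluorescence read at 546/580 nm. Fitted relative to DMSO.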

Read-out in assay [2]: Secreted IgG (sIgG), gene 3500
Description: BSK_BT_sIgG: BioMAP Diversity Plus: BT Assay for Secreted IgG (sIgG) Biomarker Activity (AID 2284226). To be noted: primary human B cells with PBMC. In outline:
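Read-out: ELISA for secreted IgG after 24 h of chemical exposure in a B cell plus PBMC co-culture. Values reflect upward-direction fitting against DMSO negative controls.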

The nature of assay [3]: BSK_BT_Bcell_Proliferation: Viability Assessment in the BioMAP Diversity Plus: BT Assay for B cell Proliferation (AID 2284227). The conditions noted are these: primary human B cells with PBMC. The method in brief:
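Human B cell/PBMC co-culture; test chemical added; 72 h; TCA fix (10%), 0.1% SRB stain, A560 for total protein as a proliferation read-out; positive-direction fit vs DMSO baseline.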

Read-out in assay [4]: Interleukin 17A (IL17A), IL17A (gene 3605)
Description: BSK_BT_xIL17A: BioMAP Diversity Plus: BT Assay for Interleukin 17A (IL17A) Biomarker Activity (AID 2284229). To be noted: primary human B cells with PBMC. The method in brief: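 Luminex xMAP readout of secreted IL-17A; human B cell + PBMC co-culture; 24 h post-dose; positive-direction fit vs DMSO negative control.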

Read-out in assay [5]: Vascular cell adhesion molecule 1 (VCAM1), VCAM1 (gene 7412)
Description: BSK_MyoF_VCAM1: BioMAP Diversity Plus: MyoF Assay for Vascular cell adhesion molecule 1 (VCAM1) Biomarker Activity (AID 2284231). To be noted: primary human lung fibroblasts. In outline: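 MyoF system, lung fibroblasts; 24 h post-dose; VCAM-1 by ELISA; gain-of-signal fit vs DMSO baseline.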

Read-out in assay [6]: Collagen I, COL1A1 (gene 1277)
Description: BSK_MyoF_CollagenI: BioMAP Diversity Plus: MyoF Assay for Collagen I Biomarker Activity (AID 2284238). The conditions noted are these: primary human lung fibroblasts. The method in brief:
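ELISA readout of Collagen I after 24 h chemical treatment of primary human lung fibroblast cultures; gain of signal scored relative to DMSO vehicle baseline.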

Read-out in assay [7]: Collagen III, COL3A1 (gene 1281)
Description: BSK_MyoF_CollagenIII: BioMAP Diversity Plus: MyoF Assay for Collagen III Biomarker Activity (AID 2284239). To be noted: primary human lung fibroblasts. The method in brief: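 Lung fibroblast culture; 24 h compound exposure; collagen III by ELISA; gain-of-signal fit vs DMSO baseline.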

Read-out in assay [8]: Interleukin 17F (IL17F), IL17F (gene 112744)
Description: BSK_BT_xIL17F: BioMAP Diversity Plus: BT Assay for Interleukin 17F (IL17F) Biomarker Activity (AID 2284243). The conditions noted are these: primary human B cells with PBMC. In outline: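 Secreted IL-17F, read on LumineX xMAP beads, was taken as the endpoint. Cultures combined human B cells and peripheral blood mononuclear cells, sampled 24 hours after dosing, with DMSO serving as negative control.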

Read-out in assay [9]: Actin alpha 1 (ACTA1), ACTA1 (gene 58)
Description: BSK_MyoF_ACTA1: BioMAP Diversity Plus: MyoF Assay for Actin alpha 1 (ACTA1) Biomarker Activity (AID 2284244). The conditions noted are these: primary human lung fibroblasts. In outline: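 Lung fibroblasts, human primary, 24 h compound exposure → a-SMA ELISA. Positive-direction fit vs DMSO control.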

SMILES strings stand for the structures. Where “and” joins values, the source holds several entries; their conditions need not be identical. Equal entries are not always repeated. Some structures have more than one record in an assay (separate samples or runs), and their calls can disagree. Calls of active or inactive are those of the source. Rule for the calls: active = hit-call score of the fitted dose curve at least 0.9, where 1 is the maximum; inactive = score below 0.9.

Usually AC50 stands for the concentration giving half of the maximal activity seen. For the molecule `Cc1ccc(C(=O)c2ccccc2)cc1`, the result in assay [1], in [2], in [3], in [4], in assay [6] and in assay [7] was inactive. The result in [8] was inactive. In addition, the AC50 in [5] is 31.4 µM (active); in assay [9], 20 µM (active).

With `CCCCCCCCCCCCCCCCCC[N+](C)(C)Cc1ccccc1`, the AC50 is 4.83 µM (active) in [1]; 0.66 µM (active) in assay [2]; 1.88 µM (active) in assay [3]; 792 nM (active) in [4]; 2.72 µM (active) in assay [5]; 1.02 µM (active) in assay [6]. Besides, the AC50 in [7] is 2.09 µM (active); in assay [8] it was 2.42 µM (active); in [9], 2.7 µM (active).

Turning to `O=C1OC2(c3ccccc31)c1cc(I)c(O)c(I)c1Oc1c2cc(I)c(O)c1I`, the result in assay [1], in assay [2], in [3], in assay [4], in assay [8] and in [9] was inactive. Besides, the concentration at half-maximal activity (AC50) in assay [5] is 9.09 µM (active); in [6] it was 5.89 µM (active).

Regarding `CN(C)c1ccc(C(=C2C=CC(=[N+](C)C)C=C2)c2ccccc2)cc1`, the AC50 is 0.993 µM (active) in [1]; 0.227 µM (active) in assay [2]; 0.248 µM (active) in assay [3]; 280 nM (active) in assay [4]; 0.0764 µM (active) in assay [5]; 0.0082 µM (active) in [6]. The AC50 in [7] is 0.164 µM (active); in assay [8], 0.49 µM (active); in assay [9], 1.06 µM (active).

On to `COC1=CC(=O)C[C@@H](C)[C@]12Oc1c(Cl)c(OC)cc(OC)c1C2=O`, for which the outcome in assay [1], in assay [4], in [5], in assay [8] and in [9] was inactive. In addition, the AC50 in [2] is 30.9 µM (active); in [3] it was 37.3 µM (active); in [6] it was 20 µM (active); in assay [7], 3.97 µM (active).

For the molecule `O=C(O)C(F)(F)OC(F)(F)C(F)(F)OC(F)(F)C(F)(F)OC(F)(F)C(F)(F)C(F)(F)C(F)(F)F`, the result in assay [1], in assay [3] and in assay [9] was inactive. In addition, the AC50 in assay [2] was 42.5 µM (active) and 34.9 µM (active); in assay [4] it was 41.8 µM (active) and 51.3 µM (active); in assay [5], 12.5 µM (active) and 12.3 µM (active); in assay [6] it was 9.61 µM (active) and 5.9 µM (active); in [7], 6.08 µM (active) and 4.89 µM (active); in assay [8] it was 49.6 µM (active) and 47 µM (active). Besides, the AC50 in assay [9] was 4.11 µM (active).

`COc1cccc(O)c1`: the outcome in [1], in [2], in assay [3], in assay [4], in [5] and in assay [6] was inactive. Also, the result in assay [7], in assay [8] and in assay [9] was inactive.

With `COc1cc(OC)nc(NC(=O)NS(=O)(=O)Nc2ccccc2C(=O)N(C)C)n1`, the result in assay [1], in assay [2], in assay [3], in assay [4], in [5] and in [6] was inactive. For the same molecule, the result in assay [7], in assay [8] and in assay [9] was inactive.

As for `CC[N+](CC)(CC)Cc1ccccc1`, the outcome in assay [1], in [2], in assay [3], in [4], in [5] and in [6] was inactive. The outcome in [7], in assay [8] and in [9] was inactive.

Consider `CCCCC(CC)C(=O)OCCOCCOCCOCCOC(=O)C(CC)CCCC` (stereo not drawn), for which the result in assay [1], in assay [4], in [5], in [6], in assay [7] and in [8] was inactive. In [9], the result was inactive. Besides, the concentration at half-maximal activity (AC50) in [2] was 25.2 µM (active); in [3], 28.4 µM (active).

In the case of `C=COC(=O)C(C)(C)CCCCCC`, the result in assay [1], in [2], in assay [3], in assay [4] and in assay [8] was inactive. The AC50 in [5] was 31 µM (active); in assay [6] it was 34.2 µM (active); in assay [7], 31.9 µM (active); in [9], 34.3 µM (active).

For the molecule `CCOC(=O)CN[C@@H](C(=O)N1CC[C@H]1C(=O)NCc1ccc(/C(N)=N/O)cc1)C1CCCCC1`, the result in [1], in [2], in assay [3], in [4], in assay [5] and in [6] was inactive. The result in [7], in assay [8] and in [9] was inactive.

On to `C=CC(C)(CCC=C(C)C)OC(C)=O` (stereo not drawn), for which the outcome in assay [1], in [2], in [3], in assay [4], in assay [5] and in [6] was inactive. Besides, the result in assay [7], in assay [8] and in assay [9] was inactive.

For the molecule `O=S(=O)(O)C(F)(F)C(F)(F)C(F)(F)C(F)(F)C(F)(F)C(F)(F)C(F)(F)C(F)(F)C(F)(F)C(F)(F)F`, the result in assay [1], in assay [2], in [3], in [4], in [5] and in assay [6] was inactive. For the same molecule, the result in assay [7], in assay [8] and in assay [9] was inactive.

On to `Cc1ccc(N=Nc2c(O)ccc3ccccc23)c(C)c1`, for which the outcome in [1], in assay [3], in [4], in assay [5], in assay [6] and in assay [7] was inactive. For the same molecule, the result in assay [8] and in [9] was inactive. Further, the AC50 in assay [2] is 10 µM (active).

`Cc1cccc2c1ccc1ccccc12`: the outcome in [1], in assay [3], in assay [4], in [5], in [6] and in [7] was inactive. Further, the result in assay [9] was inactive. Further, the AC50 in [2] was 26.6 µM (active); in assay [8] it was 20 µM (active).

On to `O=C(NO)c1ccccc1`, for which the result in assay [1], in assay [2], in [3], in assay [5], in assay [6] and in assay [7] was inactive. The outcome in assay [9] was inactive. For the same molecule, the values for the AC50 in assay [4] and in assay [8] were 8550 nM (active) and 19.2 µM (active), respectively.

Turning to `Oc1cc2ccccc2cc1O`, the outcome in assay [1], in assay [2], in assay [3], in assay [4], in assay [5] and in assay [6] was inactive. Besides, the outcome in [7], in [8] and in assay [9] was inactive.

In the case of `Clc1ccc(Nc2nnc(Cc3ccncc3)c3ccccc23)cc1`, the result in assay [1], in assay [3], in [4], in assay [5], in [6] and in [7] was inactive. Further, the outcome in assay [8] and in assay [9] was inactive. In assay [2], the AC50 was 6.52 µM (active).

With `O=C1c2ccc(O)c(O)c2C(=O)c2c(O)ccc(O)c21`, the outcome in assay [1], in assay [2], in assay [3], in assay [4], in assay [5] and in assay [6] was inactive. The outcome in assay [7], in assay [8] and in assay [9] was inactive.

Turning to `CCCCCc1ccc(O)cc1`, the result in assay [1], in [3], in assay [4] and in assay [8] was inactive. In addition, the AC50 is 20 µM (active) in [2]; 26.9 µM (active) in [5]; 24 µM (active) in [6]; 16.1 µM (active) in assay [7]; 11.3 µM (active) in [9].

As for `C=CC(=C)CC/C=C(\C)CCC=C(C)C`, the outcome in assay [1], in [2], in assay [3], in [4], in assay [5] and in assay [6] was inactive. In addition, the result in [7], in [8] and in [9] was inactive.
